# From PubChem BioAssay
# Records with an inconclusive call do not appear. Calls of active or inactive are those of the source. Rule as the data show it, unless noted: active = inhibition above about 80%; inactive = the rest.
# What was measured:
# [1] = viability loss in pontine glioma line – cell-based, JHH-DIPG-1, MIPE4.0, CellTiter-Glo, qHTS, dose response (AID 1347062; cut-off not given, nearly all actives have AC50 up to about 27 µM;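 as to AC50: cells exposed to compound for two days before readout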); settings: JHH-DIPG-1 viability, CellTiter-Glo ATP luminescence
# [2] = viability loss in pontine glioma line – cell-based, SU-DIPG-IV, MIPE4.0, CellTiter-Glo, qHTS, dose response (AID 1347063; cut-off not given, nearly all actives have AC50 up to about 30 µM;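 also: compound exposure lasted 48 hours before the viability readout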); settings: CellTiter-Glo ATP luminescence
# [3] = viability loss in pontine glioma line – cell-based, SU-DIPG-XXV, MIPE5.0, CellTiter-Glo, qHTS, dose response (AID 1347065; cut-off not given, nearly all actives have AC50 up to about 26 µM;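 also: cells exposed to compound for 48 hours before ATP readout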); settings: CellTiter-Glo ATP luminescence
# [4] = JHH-DIPG-1 glioma cell viability, MIPE5.0 library, CellTiter-Glo luminescence, qHTS (AID 1347067; cut-off not given, nearly all actives have AC50 up to about 26 µM;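 also: cells exposed to compound for 48 hours before readout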); settings: JHH-DIPG-1 glioma viability, CellTiter-Glo ATP luminescence
# [5] = viability loss with induced miR-34 in A549 – imaging, A549 dox-inducible miR-34, nuclei and caspase counts, primary screen (AID 1347080;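 active = compounds whose cell count with miR-34 switched on is under 0.7 times the count with it off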); settings: A549 miR-34 inducible, Hoechst nuclei count, 48 h
# [6] = viability loss in pontine glioma line – cell-based, SU-DIPG-XIII, MIPE5.0, CellTiter-Glo, qHTS, dose response (AID 1347064; cut-off not given, nearly all actives have AC50 up to about 23 µM;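 also: cells exposed to compound for 48 hours before the viability read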); settings: CellTiter-Glo ATP luminescence
# [7] = growth inhibition of DIPG cells – cell-based, MIPE5.0 library, qHTS (AID 1347068; cut-off not given, nearly all actives have IC50 up to about 30 µM;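 also: cells exposed to compound for 48 hours before viability readout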); settings: SU-DIPG-XXV viability
# [8] = growth inhibition, single agent or in combination, cell-based, chromothripsis tumors, cisplatin or BGB combos (AID 1671449); settings: LFS_MB_P medulloblastoma cells;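 also: cells exposed for 96 hours; 0% = vehicle DMSO and 100% = killing by high DMSO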
# [9] = growth inhibition, single agent and combos, cell-based, chromothripsis tumors, cisplatin or BGB combos (AID 1671450); settings: HDN33 neuroblastoma cells, stronger effect = higher value;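 also: cells exposed to compound for four days; 0% = vehicle DMSO and 100% = cell killing by high DMSO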
# [10] = growth inhibition, single agents and combos, ICB984, cell-based, cisplatin or BGB combos, synergistic combos for chromothripsis tumors (AID 1671451; call rule not given here;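 also: cells exposed for 96 hours before readout; 0% = vehicle DMSO and 100% = killing by high DMSO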); settings: ICB984 medulloblastoma cells, drug combinations, stronger effect = higher value
# [11] = growth inhibition, single agents and combos, HTB85, cell-based, BGB or cisplatin IC20 combos, synergistic combos for chromothripsis tumors (AID 1671453); settings: HTB85 osteosarcoma cells, drug combinations, stronger effect = higher value;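 also: cells exposed for 96 hours before readout; 0% = vehicle DMSO and 100% = high DMSO killing control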
# [12] = growth inhibition, MDA-MB-436, cell-based, BGB or cisplatin combos, synergistic combos for chromothripsis tumors (AID 1671458; call rule not given here;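 also: cells exposed for 96 hours; 0% = vehicle DMSO and 100% = killing by high DMSO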); settings: MDA-MB-436 breast carcinoma growth inhibition, drug combinations, stronger effect = higher value
# [13] = BT084 cell growth, single and combined drugs, ICGC_MB145, cisplatin and BGB IC40 combos (AID 1671461); settings: BT084 medulloblastoma cells, drug combinations, stronger effect = higher value;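 also: cells exposed to drugs for 96 hours; 0% = vehicle DMSO and 100% = high DMSO full killing control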
# [14] = RCMB18 cell growth, single agent and combined, cisplatin and BGB IC40 combos (AID 1671462); settings: RCMB18 medulloblastoma cells, stronger effect = higher value;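 also: cells exposed to compound for four days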
# [15] = CRL1545 cell growth, single agent and combined, cisplatin and BGB IC20 combos (AID 1671464); settings: CRL1545 osteosarcoma cells, stronger effect = higher value;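 also: cells exposed to compound for 96 hours before readout; 0% = vehicle DMSO and 100% = high DMSO killing control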
# [16] = MELAS cybrid and Rieske KO viability enhancers – cell-based, MELAS cybrids, Rieske KO mouse fibroblasts, CellTiter-Glo, primary screen (AID 1508586;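 active = mean z-score across replicates of 1.96 or higher in either the MELAS or the Rieske mutant cell line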;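 also: z relative to plate mean and SD of compound and empty wells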); settings: low glucose
# [17] = stronger effect = lower value, cell number ratio, induced over uninduced
# [18] = measured here: relative caspase fold change +Dox/-Dox
# [19] = measured here: total cells with miR-34 induction, stronger effect = lower value
# [20] = measured here: total cells without miR-34 induction
# [21] = measured here: with BGB IC20 combination, at 0.5 µM
# [22] = measured here: with cisplatin IC20 combination, at 0.5 µM
structure (smiles),measurement,setting,value
CO[C@H]1C[C@@H]2CC[C@@H](C)[C@@](O)(O2)C(=O)C(=O)N2CCCC[C@H]2C(=O)O[C@H]([C@@H](C)C[C@@H]2CC[C@@H](O)[C@H](OC)C2)CC(=O)[C@H](C)/C=C(\C)[C@@H](O)[C@@H](OC)C(=O)[C@H](C)C[C@H](C)/C=C/C=C/C=C/1C,AC50,[1],20.9 µM (active)
same,AC50,[2],20.9 µM (active)
same,AC50,[3],16.6 µM (active)
same,AC50,[4],23.5 µM (active)
same,fold change,[5]; [17],0.999 (inactive)
same,fold change,[5]; [18],1.23
same,cell count,[5]; [19],3690
same,cell count,[5]; [20],3700
CO[C@H]1/C=C/O[C@@]2(C)Oc3c(C)c(O)c4c(O)c(c(/C=N\N5CCN(C6CCCC6)CC5)c(O)c4c3C2=O)NC(=O)/C(C)=C\C=C\[C@H](C)[C@H](O)[C@@H](C)[C@@H](O)[C@@H](C)[C@H](OC(C)=O)[C@@H]1C,AC50,[1],0.105 µM (active)
same,AC50,[2],0.0935 µM (active)
same,AC50,[6],23.5 µM (active)
same,AC50,[3],26.3 µM (active)
same,IC50,[7],20.9 µM (active)
same,inhibition,"[8]; at 0.5 µM, stronger effect = higher value",5.09% (inactive)
same,inhibition,"[8]; measured here: combination with BGB IC20, at 0.005 µM",-7.42%
same,inhibition,"[8]; measured here: combination with BGB IC40, at 0.005 µM",-15%
same,inhibition,"[8]; measured here: combination with BGB IC40, at 0.05 µM",-18.2%
same,inhibition,"[8]; measured here: combination with cisplatin, at 0.5 µM, stronger effect = higher value",-6.85%
same,inhibition,"[8]; measured here: combination with cisplatin, at 5 µM, stronger effect = higher value",15%
same,inhibition,"[9]; BGB combo, at 5 µM",85.6%
same,inhibition,[9]; at 0.5 µM,-11.9% (inactive)
same,inhibition,"[9]; cisplatin combo, at 5 µM",6.46%
same,inhibition,[9]; [21],-21.1%
same,inhibition,[9]; [22],-18.8%
same,inhibition,"[9]; single agent, at 5 µM",-3.56%
same,inhibition,"[10]; BGB IC20 combo, at 0.005 µM",-21.8%
same,inhibition,"[10]; BGB IC40 combo, at 0.005 µM",-25.4%
same,inhibition,"[10]; BGB IC40 combo, at 0.05 µM",-16.4%
same,inhibition,[10]; at 0.5 µM,-17.3% (inactive)
same,inhibition,"[10]; cisplatin combo, at 0.05 µM",-19.6%
same,inhibition,"[10]; cisplatin combo, at 0.5 µM",-17.5%
same,inhibition,"[10]; cisplatin combo, at 5 µM",-18.6%
same,inhibition,"[10]; measured here: 5 uM single agent, at 5 µM",-17.8%
same,inhibition,[11]; at 0.5 µM,16% (inactive)
same,inhibition,"[11]; measured here: with BGB IC20, at 0.5 µM",12.6%
same,inhibition,"[11]; measured here: with BGB IC20, at 5 µM",76.7%
same,inhibition,"[11]; measured here: with cisplatin IC20, at 0.5 µM",35.8%
same,inhibition,"[11]; measured here: with cisplatin IC20, at 5 µM",10.4%
same,inhibition,"[11]; single agent, at 5 µM",35.1%
same,inhibition,[12]; at 0.5 µM,-19% (inactive)
same,inhibition,"[12]; measured here: BGB combination, at 0.5 µM",-15.7%
same,inhibition,"[12]; measured here: BGB combination, at 5 µM",-5.36%
same,inhibition,"[12]; measured here: cisplatin combination, at 0.5 µM",-40.9%
same,inhibition,"[12]; measured here: cisplatin combination, at 5 µM",-22%
same,inhibition,[13]; at 0.5 µM,-28.3% (inactive)
same,inhibition,"[13]; cisplatin combination, at 0.5 µM",-31.9%
same,inhibition,"[13]; cisplatin combination, at 5 µM",-20.9%
same,inhibition,"[13]; measured here: BGB IC40 combination 0.05 uM, at 0.05 µM",-25.7%
same,inhibition,"[13]; single agent, at 5 µM",-12.9%
same,inhibition,[14]; at 0.5 µM,-14.8% (inactive)
same,inhibition,"[14]; cisplatin combo, at 5 µM",15%
same,inhibition,"[14]; measured here: BGB IC40 combination, at 0.05 µM",-18.7%
same,inhibition,"[14]; measured here: combination with cisplatin, at 0.5 µM",-14.5%
same,inhibition,"[14]; single agent, at 5 µM",27.7%
same,inhibition,[15]; at 0.5 µM,4.23% (inactive)
same,inhibition,[15]; [21],23.5%
same,inhibition,[15]; [22],-7.81%
same,inhibition,"[15]; single agent, at 0.05 µM",8.47%
same,inhibition,"[15]; single agent, at 5 µM",73.2%
Cc1ccccc1C(C(=O)NC1CCCC1)N(C(=O)Cn1cnc2ccccc21)c1cccc(F)c1 (stereo unspecified),outcome,[1],inactive
same,outcome,[2],inactive
NC1(Cc2ccc(Cl)cc2)CCN(c2ncnc3[nH]ccc23)CC1,AC50,[1],20.9 µM (active)
same,AC50,[2],11.8 µM (active)
same,AC50,[6],14.8 µM (active)
same,AC50,[3],14.8 µM (active)
same,fold change,[5]; [17],0.99 (inactive)
same,fold change,[5]; [18],0.525
same,cell count,[5]; [19],7470
same,cell count,[5]; [20],7540
same,z-score,"[16]; MELAS cybrid survival, CellTiter-Glo 48 h, stronger effect = higher value",-0.165 (inactive)
same,z-score,"[16]; Rieske KO mouse fibroblast survival, CellTiter-Glo 72 h",-1.1
